Screening results as filed in PubChem BioAssay.
An excerpt weighted towards active compounds, which were near 9.4% of everything screened.
SMN2 splice up: SMN2 splice variant enhancement; HEK293 SMN2-luciferase splicing reporter, luminescence, 30-36 h; Potency, µM (titrated, usually from 46.1 µM), for the others: at the top dose activity change, positive = activation, hits mostly activators; hit rate 2.8% among 210,000; AID 1458; also: % of control where 0% means no effect; nearly all actives have a fitted effect of over 55% in size
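qHTS luciferase splicing reporter: luminescence rises when SMN2 exon 7 is included in transfected HEK293 cells. Compound exposure lasted 30-36 h at 37C, with 4.5 mM final sodium butyrate as control, followed by a ONE-Glo read.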
NPC1 prom act: activators of NPC1 promoter; AID 485313; hit rate 2.4% among 320,000; Potency, µM (titrated, usually from 9.22 µM), inactives show at the highest dose activation, usual class: activators; Huh7 NPC1 promoter luciferase reporter, 24 h; also: % of control where 0% means no effect; nearly all actives have a fitted effect of over 60% in size
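Quantitative HTS used a cell-based reporter: Huh7 cells stably bearing the NPC1 promoter upstream of luciferase were treated with compounds for 24 h, and promoter activation was read as luminescence.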
Rab9 promoter act: activates the Rab9 promoter; AID 485297; hit rate 2.8% among 320,000; Huh7 Rab9 promoter-luciferase reporter, luminescence, 24 h; Potency, µM (highest dose often 9.22 µM), inactives show at the highest dose activation, negative = inhibition, usual class: activators; also: % of control where 0% means no effect; nearly all actives have a fitted effect of over 60% in size
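Cells were plated at 1500 per well in reduced-serum medium with 10% FBS and left 2 h. Compound in DMSO was then added for 24 h at 37 °C. Reporter signal was read by luminescence after 10 min with luciferase detection reagent.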
ELG1 genotox: induces genotoxicity in HEK293T cells with luciferase-tagged ELG1 | HEK293T ELG1-luciferase reporter, luminescence, 16 h | Potency, µM (highest dose often 46 µM), for inactives: top-dose activity change, positive = activation, usual class: activators | hit rate 1.3% among 330,000 | AID 504466; also: % of control where 0% means no effect; nearly all actives have a fitted effect of over 60% in size
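After overnight (16 hr) compound treatment at 37 °C, ELG1-luciferase HEK293T cells were lysed with ONE-Glo; luminescence quantified 30 min later at room temperature.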
ELG1 repair inh: ELG1-dependent DNA repair inhibition; Potency, µM (series often up to 46.1 µM), for inactives: at the highest dose activity change, negative = inhibition, actives largely listed as inhibitors; AID 504467; hit rate 2.3% among 330,000; HEK293T ELG1-luciferase reporter, luminescence, 16 h; DNA damage induced by 5-fluorouridine; also: % is scaled to controls: 0 for no effect and ±100 for the full control effect; nearly all actives have a fitted effect of over 55% in size
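Cells (2,000 per well) received 5-fluorouridine plus test compound or DMSO and were incubated 16 hr at 37 °C, 5% CO2. Luciferase activity was read by luminescence 30 min after ONE-Glo addition; signal suppression marked inhibition of damage-induced ELG1 function.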
FLuc counter: counter-screen for miR-21 project: firefly luciferase inhibitors or activators; Potency, µM (highest dose often 57.5 µM), without a hit: at the highest dose activity change, negative = inhibition, actives largely listed as inhibitors; AID 588342; hit rate 6.9% among 360,000; P08659; purified FLuc, Km substrates, luminescence inhibition;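 also: plate controls were vehicle for no effect and reference inhibitor for full effect; nearly all actives have a fitted effect of over 55% in size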
Target sequence (P08659 whole entry, looked up): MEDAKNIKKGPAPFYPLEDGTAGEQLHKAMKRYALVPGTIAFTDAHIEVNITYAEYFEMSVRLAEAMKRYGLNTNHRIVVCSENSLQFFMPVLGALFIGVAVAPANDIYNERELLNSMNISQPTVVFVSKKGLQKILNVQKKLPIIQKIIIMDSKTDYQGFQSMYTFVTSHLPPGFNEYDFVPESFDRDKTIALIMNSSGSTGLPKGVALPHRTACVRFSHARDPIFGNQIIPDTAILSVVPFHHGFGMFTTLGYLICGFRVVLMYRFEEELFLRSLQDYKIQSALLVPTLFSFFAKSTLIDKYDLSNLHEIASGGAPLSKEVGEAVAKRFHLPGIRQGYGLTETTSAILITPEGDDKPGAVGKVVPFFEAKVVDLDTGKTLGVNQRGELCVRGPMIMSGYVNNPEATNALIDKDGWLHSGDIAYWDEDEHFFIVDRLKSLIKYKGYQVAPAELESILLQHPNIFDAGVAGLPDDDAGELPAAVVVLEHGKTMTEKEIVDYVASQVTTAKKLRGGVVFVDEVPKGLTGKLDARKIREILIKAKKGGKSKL
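Purified P. pyralis luciferase, 10 nM final, with Km-level 10 uM D-luciferin and 10 uM ATP in 50 mM Tris acetate pH 7.5, 10 mM Mg acetate, 0.01% Tween-20, 0.05% BSA; 6-point qHTS titration about 60 µM downward; luminescence read.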
* = called active by the depositor; ? = inconclusive; nt = no result shown; [ ] = dose if it differs, or a comment. Calls follow the shape of the dose curve; as a rule, active = well fitted curve in the direction sought with a large enough effect; inconclusive = small, poorly fitted or top-dose-only effect, or another doubt; inactive = no such curve, though single readings can be large; an effect the other way counts as inactive or inconclusive. Potency is read from the fitted curve at half-maximal effect.

SMILES | SMN2 splice up | NPC1 prom act | Rab9 promoter act | ELG1 genotox | ELG1 repair inh | FLuc counter
CSc1nc(C)c(CCOC(=O)c2cccc(C)c2)c(=O)[nH]1 | -10% | -2% | 8% | -1% | 12% | -9%
COc1ccccc1NC(=O)c1cccs1 | -8% | 14% | 18% | 4% | ? | -3%
FC(F)Sc1ccc(NC(=S)NC2CCCCC2)cc1 | ? | 26% | ? | ? | ? | 11µM*
CC(C)C12CC[C@@]3(CC[C@H]4[C@@](C)(CCC[C@]4(C)C(=O)O)[C@@H]3C1)[C@@H](CN)C2 | -3%[9.22 µM] | nt | nt | nt | nt | nt
O=C(Nc1ccc(S(=O)(=O)N2CCOCC2)cc1)c1ccc(Br)o1 | -22% | 2% | -7%[1.84 µM] | -4% | -4% | 1%
CCCC(=O)Nc1cc(-c2nc3cccnc3s2)ccc1C | nt | nt | nt | nt | nt | 9.5µM*
COc1ccc(C(=O)NCCc2nc3ccccc3[nH]2)cc1 | -4% | nt | nt | nt | nt | -7%
N#Cc1c(NC(=O)c2ccccc2)sc2c1CCC2 | 2.2µM* | ? | 0.63µM* | 2.9µM* | ? | 2.7µM*
COc1ccc(-c2cc3c(=O)n(CC(=O)NCCCc4ccccc4)ncn3n2)cc1 | nt | 2.8µM* | 4µM* | ? | ? | ?
COc1ccc(NC(=O)c2c(NCc3ccc(OC)c(OC)c3OC)sc3c2CCC3)c(OC)c1 | nt | nt | nt | nt | nt | -4%
COc1ccccc1NC(=O)C1=C(C)Nc2c(C(=O)Nc3cccc(C)c3)cnn2C1c1ccccc1Cl (configuration not stated) | nt | nt | nt | nt | nt | -2%
CSc1ccccc1C(=O)Nc1ccc2c(c1)OCCO2 | 5% | nt | nt | nt | nt | ?
COc1ccc(/C=N/Nc2ccc(C(=O)O)cc2)cc1OC | nt | 0.32µM* | 0.32µM* | ? | ? | 1.3µM*
C[C@H]1CN(CCO)CCN1c1ccccc1 | -24%[9.22 µM] | nt | nt | nt | nt | nt
COc1cccc(-c2cc(C(=O)NCC3CCCO3)c3cc(Br)cc(C)c3n2)c1 (configuration not stated) | nt | -7% | 5% | ? | 12% | 2.7µM*
COc1ccccc1N(CC(=O)NCCSCc1ccc(C)cc1)S(=O)(=O)c1ccccc1 | nt | -2% | -2% | -17% | 16µM* | -1%
CCC(Sc1nc2cc(OC)c(OC)cc2c(=O)n1CCc1ccc(OC)c(OC)c1)C(=O)NCCOC (configuration not stated) | 5% | -1% | 0% | -12% | 18µM* | 2%
Clc1ccc(-c2nnc(CCc3ccccc3)o2)c(Cl)c1 | 13µM* | 2.5µM* | 2µM* | ? | ? | 5.4µM*
COc1ccc(Cl)c2c1[nH]c1nc(SCc3cccnc3)nnc12 | 1% | 2% | -3% | 14% | -4% | 1%
COc1cc([N+](=O)[O-])ccc1-c1ccc(/C=N\n2cnnc2)o1 | nt | -1% | -2% | 0% | 2% | -7%
O=C(NCCc1cccc(Cl)c1)c1ccc(OC2CCN(Cc3ccccn3)CC2)cc1 | nt | ? | 5% | ? | ? | 19µM*
CCc1ccc(NC(=O)CSc2nc3c(c(=O)[nH]2)CN(Cc2ccc(C)cc2)CC3)cc1 | nt | nt | nt | nt | nt | 2%
CCCc1ccc(-c2ccc(F)c(N)c2)nc1 | 0.71µM* | 0.5µM* | 0.4µM* | ? | ? | 0.3µM*
CCc1cc2c(=O)oc(-c3ccc(Br)cc3)nc2s1 | nt | 14% | 18% | -1% | ? | 6µM*
CCOC(=O)Cc1csc(NC(=O)Nc2ccc(F)cc2)n1 | nt | 4% | -1% | -10% | 7.3µM* | 11µM*
SMILES | SMN2 splice up | NPC1 prom act | Rab9 promoter act | ELG1 genotox | ELG1 repair inh | FLuc counter
CCC(CC)C(=O)N(CCc1ccc(OC)cc1)Cc1nc2ccccc2c(=O)[nH]1 | -18% | 5% | 0% | -16% | 23µM* | -1%
O=C(O)c1cc(C2CC2)nc2ccccc12 | -2% | -2% | 0% | 2% | 15% | 2%
CSc1ccc(CC(=O)N2CCC(n3nccc3NC(=O)C3CC3)CC2)cc1 | nt | 3.2µM* | ? | ? | ? | ?
CCCCSCCCNC(=O)CS(=O)Cc1nc(-c2cccc(C)c2)oc1C (configuration not stated) | -26% | 1% | -6% | 0% | 16µM* | -2%
Cc1ccc(S(=O)(=O)Nc2ccc(-c3ccc(N4CCCCCC4)nn3)cc2)c(C)c1 | nt | nt | nt | nt | nt | -19%
COc1ccc(C(=O)Cn2c(=N)n(C)c3ccccc32)cc1 | nt | 26% | ? | ? | ? | 8.5µM*
Cc1csc(N)n1 | -33% | -1% | -2% | 4% | ? | 2%
COc1ccc(NC(=O)c2csc3c2CCCCC3)c(OC)c1 | 9% | 0% | 5% | -3% | 0% | ?
CCn1c(C)nc2cc(C(=O)N/N=C/c3ccccc3C)ccc21 | 16µM* | 1.8µM* | 1.1µM* | ? | ? | 11µM*
COc1ccccc1C(=O)Nc1ccnn1C1CCN(Cc2cc(C)c(C)cc2C)CC1 | nt | -5% | -8% | -10% | 23µM* | -1%
Cc1ccc(OCC(=O)Nc2ccc(C)c(S(=O)(=O)N3CCCCCC3)c2)c([N+](=O)[O-])n1 | -20% | -7% | -5% | -13% | 16µM* | -12%
O=C(CCS(=O)(=O)c1cccs1)Nc1ccc(C(=O)NCc2cccs2)cc1 | -7% | -1% | 7% | 1% | 16µM* | -2%
CC(SCc1cc(=O)n2c([nH]c3ccccc32)c1C#N)C(=O)O (configuration not stated) | -16% | 5% | -7% | -4% | -12% | ?
CCOC(=O)/C=C(\C)Sc1cc(O)c2ccccc2c1O | nt | -2% | -32% | -12% | ? | 9.5µM*
Cc1ccnc(NC(=O)c2ccc(Cl)c(NC(=O)c3ccccc3C)c2)c1 | nt | 1% | 6% | -7% | ? | -16%
COc1ccc(-n2cnc3cc(NCc4ccccn4)ccc32)cc1 | -8% | 16% | 22% | 7% | ? | 17µM*
Cc1ccc(CCNC(=O)c2sc3ncccc3c2-n2c(C)ccc2C)cc1 | nt | nt | nt | nt | nt | -11%
NS(=O)(=O)c1ccc(NS(=O)(=O)c2ccc(NC(=S)Nc3ccccc3)cc2)cc1 | -3% | 1% | 7% | -1% | 15% | -1%
Cc1cccc(CSc2ncc(Cl)c(C(=O)Nc3sc4c(c3C(N)=O)CCCC4)n2)c1 | 4% | nt | nt | nt | nt | -2%
O=C(O)C1Cc2ccccc2CN1C(=O)COc1ccc(Br)cc1 (configuration not stated) | -17% | 0% | -1% | 3% | -8% | -20%
O=C(Cc1ccccc1)Nc1ccc(NC(=O)Cc2ccccc2)c(Cl)c1 | nt | -7% | 1% | 1% | -9% | 0%
COc1ccc2cc3cc(C(=O)N4CCCCCC4)oc3nc2c1 | nt | 0.89µM* | 0.5µM* | 2.6µM* | ? | 1.9µM*
N/C(=N\OC(=O)CCC1CCCCC1)c1cccc([N+](=O)[O-])c1 | -2% | 9% | 9% | 2% | ? | 11µM*
